Data from the supplement of paper PMC6555819.

Assays:
Experiment in all cases: PBM binding z-score (relative to random genomic background probes); higher = stronger binding; sequences stand for … in GC…GCGATTGACAGCGTAGAATGAAGG
[1] = system: RARb homodimer (NR concentration 270 nM)
In short: (§1)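 Binding buffer was PBS pH 7.4 with 2% milk, 0.02% Triton X-100, 1 mM DTT, 0.2 mg/mL BSA and 0.4 mg/ml salmon testes DNA. In it, ligand-free nuclear receptor dimers were incubated 1 h on custom Agilent 4×180K protein-binding microarrays carrying double-stranded probes. Antibodies against each partner (one per run) detected binding, and z-scores were calculated against random background probes after regression normalization of scanned fluorescence.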

[2] = system: RARg:RXRa (NR concentration 270 nM, RXRa partner concentration 90 nM)
In short: as §1

[3] = system: RARg homodimer (NR concentration 270 nM)
In short: as §1

[4] = system: RXRa DBDmut IVT, anti-RXR (DBD mutation: RXRa K156A/R161A, NR concentration 90 nM)
In short: as §1

[5] = system: RXRa homodimer (NR concentration 180 nM)
In short: as §1

[6] = system: THRa:RXRa (NR concentration 90 nM, RXRa partner concentration 90 nM)
In short: as §1

[7] = system: THRa homodimer (NR concentration 90 nM)
In short: as §1

[8] = system: VDR homodimer (NR concentration 270 nM)
In short: as §1

Sequence	PBM binding z-score [1]	PBM binding z-score [2]	PBM binding z-score [3]	PBM binding z-score [4]	PBM binding z-score [5]	PBM binding z-score [6]	PBM binding z-score [7]	PBM binding z-score [8]
TGAATGAGGTTAAAGATCAGCGAACGTGGCGTCG	0.498	2.34	1.26	1.56	3.59	2.39	0.17	0.749
CGTCCAAGGTCAGCAGTTCAGTGAAAGCGACGTG	4.62	5.66	6.02	2.93	4.16	3.78	2.45	2.41
GCTTGTAGATCAAGGCTAAGAAAGACTAAGCTAA	-0.854	-0.533	-0.429	-0.427	-0.497	-0.5	-1.37	-0.708
ATATGTAGGTTACATCCGGCTCATTCAGGCTATG	0.467	0.906	1.15	0.846	0.829	1.09	0.4	0.27
CGAACGAGCGCATGAGTTGATAGCAAATGCCGAT	-0.651	-0.0221	-0.247	0.162	-0.236	-0.516	-0.891	-0.0717
TTCCCAAGGTGAGCTGAGGTCGTTGATCCAACTC	1.95	1.28	0.949	0.117	1.34	4.52	2.4	2.61
CCTAGCAGGCCATGGTCACTCAAGCATTTCGCTT	0.33	-0.134	0.141	-0.0842	-0.236	-0.37	-0.618	-0.529
ATCGAAAGGTCGTGCGGTGAGTATACAGAAAGGC	2.65	4.48	4.28	1.56	4.78	2.51	-0.0433	1.31
CAAACTATGTCACGAAAGGTCAAAGTCGAATGAC	5.15	6.02	5.58	1.55	6.73	4.49	1.4	2.8
CCTCGGAGGACAACAGGAGTTCAGAGCTGCCAGA	1.91	1.7	1.9	0.979	0.335	1.17	-0.102	2.95
TCATATAGGTAAAGGTGAAAGTTGAACGATATGA	2.08	2.34	1.51	0.648	3.71	1.79	-0.127	0.139
TCTAGTTGGTCAAAGATCACACACTCGAAATGCG	0.919	1.57	0.992	1.48	1.61	0.536	0.263	0.452
TTGAGTAGGTTAGGGGCATTCAGAATGGCGTCGA	1.7	0.491	0.689	0.378	0.569	1.14	1.29	1.51
TAGCCTAGGTCATTCAGCGGCCAGTATAGAAAGC	2.81	5.65	4.44	1.85	3.07	2.74	0.53	1.04
TCATATAGGTAATACAGGTCAAAGTCGGCATCTA	3.29	2.91	2.37	2.04	3.63	2.71	1.24	2.13
ATCTCTAGGTAAAGATAGCTCAGTGAATGCAAAT	-0.409	0.141	0.459	-0.409	-0.19	-0.00233	-0.226	-0.379
CCTATTAGTAGACCATAAGGGCAACCGAAGCTCG	1.65	0.962	0.835	0.475	0.769	1.57	1.11	0.68
CGAACTAGATCATCCAGGACAGTGAATACATTGA	0.254	0.0804	0.347	0.701	-0.151	1.13	1.14	0.494
CCAGACAAGTGAGAAGGTAACTCAGCCTCGATTA	0.174	0.0341	0.205	0.366	0.108	0.152	0.461	0.281
CCTATTAGTTGACCATAAGGGCAAGCGAAGCTCG	1.9	0.986	1.05	0.414	0.645	1.75	1.08	0.847
ATCTCTAGGTAAAGATAGGTCAGTGAATGCAAAT	2.4	1.84	1.85	0.189	1.2	2.02	0.451	0.412
TATACAGGGTAAAAGGCCAGAGTACGAATGTCGA	1.6	1.56	1.59	-0.337	1.11	0.651	-0.663	0.418
CGTCCAAGTTCAAAGGTCAGTGAAGAGATGACGG	4.6	7.24	6.28	4.85	8.41	3.84	0.506	5.47
CGCCCAAGGTCAGAGAGGTCAGTGAATGCCGAGT	5.43	6.31	6.93	3	5.42	4.15	2.33	5.31
TAGCCCAGGTCATGGGCCAGTATACCACGCGAAC	2.61	4.42	4.43	0.576	4.06	3.69	2.3	1.08
TCTAGTTGGCCACGGAGGTCACACACGACGGGTA	3.85	3.98	3.67	0.683	4.31	3.48	2.53	1.99
ATCTCTAGGTAACCAAGTTTAGTGAATGCCGAAC	0.287	0.383	0.348	0.384	0.298	0.78	0.672	0.855
CGTCCAAGGTCAGAGAGGTCAGTGCATGCCGAGT	5.13	6.03	6.95	3.49	5.11	4.21	2.91	6.02
TCTCGGAGGATACGAAAGGTCAGAGCTCGACATC	4.38	4.12	3.73	0.587	4.38	2.98	0.363	0.361
